Laboratory results reported in PubChem BioAssay AID455 (Sanford-Burnham Center for Chemical Genomics, 2006).
In all, about 10,000 compounds went through this assay and about 20 (0.2%) were called active. The sample as a whole holds a higher share of actives than the screen did. Values without a mark were called inactive.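 How the source made its calls: active means a compound raising TNF-alpha-driven VCAM-1 surface staining, with its hit status upheld on visual or statistical review; inactive means the rest, including hits rejected on review.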

assay: boosters of cytokine-driven VCAM-1 levels – cell-based, plate reader, pooled HUVEC, TNFa stimulus (AID 455); settings: HUVEC TNFa-induced VCAM-1 immunofluorescence; stronger effect = higher value, 100% set by best visually verified hit,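 tested at 5 µM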;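 on augmentation: 0% = TNFa plus DMSO wells and 100% = a visually confirmed top hit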

**Q.** With O=C(CSc1nnc2scc(-c3ccccc3)n12)N1CCN(Cc2ccccc2)CC1 as the molecule, how does the augmentation read?
**A.** inactive

**Q.** Which augmentation does the source give for COC(=O)c1ccc(Cl)c(NC(C)=O)c1 here?
**A.** 82.8% (active)

**Q.** Which augmentation does the source give for CCOC(=O)C1=C(c2ccccc2)NC(=O)NC1c1ccc(N(C)C)cc1 (stereo unspecified) here?
**A.** 63.8% (active)

**Q.** With COc1ccc(S(=O)(=O)Nc2ccc(F)c(Cl)c2)cc1OC as the molecule, how does the augmentation read?
**A.** 70.4% (active)

**Q.** Which augmentation does the source give for CCn1c(=S)ccc2ccc(OC)cc21 here?
**A.** inactive

**Q.** Which augmentation does the source give for COc1cccc(NC(=O)N2CCC(N3CCCCC3)CC2)c1 here?
**A.** inactive

**Q.** With COc1cccc(NC(=O)N(CCCN2CCOCC2)C(C)c2cc3cccc(OC)c3o2)c1 (stereo unspecified) as the molecule, how does the augmentation read?
**A.** inactive

**Q.** With COc1ccc(CCN2C(=O)CC(N3CCN(S(=O)(=O)c4ccccc4)CC3)C2=O)cc1 (stereo unspecified) as the molecule, how does the augmentation read?
**A.** inactive

**Q.** For CCOC(=O)c1[nH]c(C)c(C(=O)Nc2ccc(Cl)cc2)c1C, which augmentation is on record?
**A.** inactive

**Q.** Which augmentation does the source give for CCN(CC)CCCNS(=O)(=O)c1ccc(OC)cc1 here?
**A.** inactive

**Q.** For CC(C)C(=O)N1CCN(c2nc(-c3ccccc3)c3c(c2C#N)CCCC3)CC1, which augmentation is on record?
**A.** inactive

**Q.** For CCC(=O)N1CCc2cc(S(=O)(=O)CCC(=O)Nc3c(C)n(C)n(-c4ccccc4)c3=O)ccc21, which augmentation is on record?
**A.** 70.3% (active)

**Q.** Which augmentation does the source give for COC(=O)Cc1cc(=O)[nH]c(Nc2nc3ccccc3o2)n1 here?
**A.** inactive

**Q.** Which augmentation does the source give for CC(=O)SCCC(=O)Nc1ccccc1 here?
**A.** inactive

**Q.** With Cc1noc(C)c1COc1cccc(C(=O)Oc2ccc3c(c2)OCO3)c1 as the molecule, how does the augmentation read?
**A.** inactive

**Q.** With Cc1ccc(O)c(-c2cc3ccccc3[nH]2)c1 as the molecule, how does the augmentation read?
**A.** inactive

**Q.** Which augmentation does the source give for c1ccc(CN2C3=NCCCN3c3ccccc32)cc1 here?
**A.** inactive

**Q.** For O=c1c2[nH]c3ccccc3c2ncn1CCCn1ccnc1, which augmentation is on record?
**A.** inactive

**Q.** Which augmentation does the source give for c1ccc2c3nnc4n(c-3nc2c1)CCCS4 here?
**A.** inactive

**Q.** For O=c1oc2c3c4c(cc2s1)CCCN4CCC3, which augmentation is on record?
**A.** inactive

**Q.** Which augmentation does the source give for CCOC(=O)C1CN(S(=O)(=O)c2ccc(C)cc2)CCN1S(=O)(=O)c1ccc(C)cc1 (stereo unspecified) here?
**A.** inactive

**Q.** Which augmentation does the source give for O=c1oc2c3c4c(cc2cc1-c1nc2ccccc2[nH]1)CCCN4CCC3 here?
**A.** 100% (active)

**Q.** With CC(C)(C)c1ccc(OCC(=O)O)cc1 as the molecule, how does the augmentation read?
**A.** inactive

**Q.** For CCC(=O)N1CCc2cc(S(=O)(=O)CCC(=O)Nc3nc(C)cs3)ccc21, which augmentation is on record?
**A.** inactive

**Q.** With CCOC(=O)NC(c1ccccc1)C1CCCCC1=O (stereo unspecified) as the molecule, how does the augmentation read?
**A.** inactive

**Q.** With Cc1nn(-c2ccccc2)c2c1C(c1c(C)[nH]c(C#N)c1C)C(C#N)=C(N)O2 (stereo unspecified) as the molecule, how does the augmentation read?
**A.** inactive

**Q.** With CN(C)c1ccc(C2C3=C(CCCC3=O)OC3=C2C(=O)CCC3)cc1 as the molecule, how does the augmentation read?
**A.** inactive

**Q.** Which augmentation does the source give for COc1ccc(-c2noc(CN3CCC(Cc4ccccc4)CC3)n2)cc1 here?
**A.** 30.2%

**Q.** With COc1ccc(-c2noc(C3CCCN(C(=O)CCc4ccccc4)C3)n2)cc1 (stereo unspecified) as the molecule, how does the augmentation read?
**A.** inactive

**Q.** With CSc1nc2c(ccc3ccccc32)o1 as the molecule, how does the augmentation read?
**A.** inactive

**Q.** For Cc1ccnc(SCCn2c(N3CCCCC3)nc3c2c(=O)n(C)c(=O)n3C)n1, which augmentation is on record?
**A.** inactive
